Experimental data published in PubChem BioAssay AID1645856 (Buhrlage Lab, Dana-Farber Cancer Institute and Novartis …, 2021).
Hit rate of the full screen: of about 47,000 compounds, about 510 (1.1%) were called active. Shown is part of a subset that was picked to be rich in actives. Values without a mark were called inactive. Cut-off read from the data, not from the text of the source: active = inhibition above about 30%; inactive = the rest.

What follows are molecules tested against Ubiquitin carboxyl-terminal hydrolase 10 (Homo sapiens) (UniProt Q14694) (assay: inhibitors of human USP10 deubiquitinase (AID 1645856)). Details: purified USP10, Ub-rhodamine fluorescence, 60 min; at 20 µM; stronger effect = higher value.
Ubiquitin carboxyl-terminal hydrolase 10 (Homo sapiens), sequence (Q14694 whole entry, looked up): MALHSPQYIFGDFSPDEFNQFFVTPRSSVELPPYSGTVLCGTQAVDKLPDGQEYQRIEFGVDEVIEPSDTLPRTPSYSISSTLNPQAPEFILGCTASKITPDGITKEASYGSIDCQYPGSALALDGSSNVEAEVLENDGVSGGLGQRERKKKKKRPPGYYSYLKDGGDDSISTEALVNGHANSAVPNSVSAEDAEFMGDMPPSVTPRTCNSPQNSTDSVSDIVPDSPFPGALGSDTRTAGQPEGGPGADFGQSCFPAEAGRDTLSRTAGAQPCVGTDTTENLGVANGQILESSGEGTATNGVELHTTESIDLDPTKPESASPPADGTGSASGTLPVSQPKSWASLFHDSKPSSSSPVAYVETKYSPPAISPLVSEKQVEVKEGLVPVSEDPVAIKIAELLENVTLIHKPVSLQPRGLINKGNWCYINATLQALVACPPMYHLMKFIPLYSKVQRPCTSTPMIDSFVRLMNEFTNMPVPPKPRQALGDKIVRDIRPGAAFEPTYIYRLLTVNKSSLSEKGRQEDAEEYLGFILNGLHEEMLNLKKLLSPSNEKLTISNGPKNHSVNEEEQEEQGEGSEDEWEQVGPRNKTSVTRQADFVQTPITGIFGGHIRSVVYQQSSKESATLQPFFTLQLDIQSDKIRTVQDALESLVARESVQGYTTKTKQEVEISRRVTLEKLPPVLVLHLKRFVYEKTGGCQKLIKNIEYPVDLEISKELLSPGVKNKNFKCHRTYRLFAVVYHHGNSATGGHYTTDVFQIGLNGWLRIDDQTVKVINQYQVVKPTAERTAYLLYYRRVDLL
Work on O=S(=O)(Cc1ccccc1)N1CCC2(CCN(Cc3cccc(F)c3)C2)C1 (stereo not drawn) yielded an inhibition of -2.23%. Cn1c(=O)c2c3c(cnc2n(C)c1=O)C(=O)CC(c1ccccc1)C3 (stereo not drawn) gave an inhibition of -1.08%. Molecule Cc1nc2cc(-c3noc(-c4cnccn4)n3)ccc2n(C2CCCC2)c1=O has an inhibition of -3.38%. O=C(CN(Cc1ccccc1Cl)S(=O)(=O)c1ccccc1F)NC(c1ccccc1)c1ccccc1 gave an inhibition of 6.49%. Work on Cc1noc(-c2cccn(Cc3cc(F)ccc3F)c2=O)n1 yielded an inhibition of 1.28%. COc1cccc(NS(=O)(=O)c2ccc(-c3coc(C)n3)cc2)c1 was tested, and the inhibition was 2.04%. In the case of COCCNC(=O)c1cccc(C2CCCN(C(=O)Nc3ccccc3)C2)c1 (stereo not drawn), the inhibition is reported as 6.54%. Work on Cc1ccc(N2CC(C(=O)N3CCC(C(=O)Nc4ccc(F)cc4F)CC3)CC2=O)cc1 (stereo not drawn) yielded an inhibition of -5.34%. In the case of Cc1ccc(CC(=O)Nc2nnc(C3CC(=O)N(c4ccc(C)c(C)c4)C3)s2)cc1 (stereo not drawn), the inhibition is reported as 15.3%. COc1ccc(-c2noc(-c3ccc(N(C)Cc4ccco4)nn3)n2)cc1 showed an inhibition of 0.989%. C=C1CCC2[C@](C)(CCC[C@]2(C)C(=O)OC)[C@H]1CCc1ccoc1C[N+](C)(C)Cc1ccccc1 (stereo partly drawn) was tested, and the inhibition was -1.66%. In the case of Cc1cc(-c2ccccc2C(=O)O)nc(C2CCCNC2)n1 (stereo not drawn), the inhibition is reported as 1.65%. Work on CCc1nc2cc(N3CCC(C(=O)N4CCN(CC)CC4)CC3)cnc2nc1CC yielded an inhibition of -3.73%. Work on COc1cnc(CSc2ccccc2)cc1OCC(=O)Nc1ccc2c(c1)OCO2 yielded an inhibition of 0.813%. Molecule COc1ccc2[nH]c3c(N4CCN(C5CCCCC5)CC4)ncnc3c2c1 has an inhibition of 2.49%. For CN(c1ccc(F)cc1)c1ccc2ccc(C(=O)N3CCCC(O)C3)cn12 (stereo not drawn), the inhibition was -11.2%. In the case of COc1ccc(/C=C(\C(=O)N(C)C2CCCCC2)n2ccccc2=O)cc1, the inhibition is reported as -1.04%. Work on COc1cccc(NC(=O)COC(=O)c2ccc(OC)c(S(=O)(=O)Nc3cc(Cl)c(OC)cc3OC)c2)c1 yielded an inhibition of 0.441%. COc1ccc(NS(=O)(=O)c2cc(NC(=O)/C=C/c3cccc(OC)c3)ccc2OC)cc1 was tested, and the inhibition was 0.326%. In the case of CC1CCN(C(=O)C2CCN(C(=O)c3ccc4c(c3)nnn4C3CCCC3)CC2)CC1, the inhibition is reported as -0.291%. COC(=O)C1CCN(C(=O)CC[C@H]2CNC(=O)[C@@H]3[C@@H](CCN3Cc3ccc(C)cc3)N2C)CC1 showed an inhibition of 1.61%. CS(=O)(=O)c1ccc(-n2cc(-c3ccncn3)cn2)cc1 gave an inhibition of -1.57%. With Cc1nc2c(c(C)c1CCC(=O)Nc1ccccc1F)c(=O)n(C)c(=O)n2C the inhibition was 32.5% (active). Cc1cc2nc(N3CCOCC3)n(CC(=O)Nc3ccccc3F)c(=O)c2n1C was tested, and the inhibition was -1.21%. Work on Cn1c(=O)n(C2CCN(C(=O)Cc3ccccc3)C2)c2ncncc21 (stereo not drawn) yielded an inhibition of 0.307%. Work on c1ccc(OCCn2nc(C3CCN(C4CCOCC4)CC3)c3nccnc32)cc1 yielded an inhibition of -0.0392%. In the case of CC(C)c1ccc(NC(=O)C[n+]2cc(-c3ccc(F)cc3)n3c2CCC3)cc1, the inhibition is reported as 0.686%. CC(OC(=O)c1cn(-c2ccccc2)nc1-c1cccnc1)C(=O)Nc1cccc(S(=O)(=O)N(C)C)c1 (stereo not drawn) gave an inhibition of -8.1%. In the case of CC1(C(N)=O)CN(Cc2ccnc(N3CCCC3)n2)CCO1 (stereo not drawn), the inhibition is reported as -2.23%. Work on CCCCN(C)c1ccc2nnc(CCc3nc(-c4cc(OC)cc(OC)c4)no3)n2n1 yielded an inhibition of -5.1%. CN(C)c1nccnc1C1CN(C(=O)c2cc(C(C)(C)C)[nH]n2)CCO1 (stereo not drawn) was tested, and the inhibition was 4.78%. Work on O=C(NCC1CCCCC1)C1CCN(C2=NS(=O)(=O)c3ccccc32)CC1 yielded an inhibition of -1.45%. O=C(c1ccccc1Cl)N(c1ccccn1)c1ccccn1 showed an inhibition of -2.33%. In the case of CCn1c(=O)c(C(=O)N2CCN(c3cccc(C)c3)CC2)nc2cccnc21, the inhibition is reported as -3.06%. For O=C(NCc1ccco1)N1CCC2(CC1)Nc1ccccc1-n1cccc12, the inhibition was 0.0863%. Molecule COc1cccc(O[C@@H]2C[C@@H](NC(=O)c3ncoc3C)[C@H](O)[C@H]2O)c1 has an inhibition of -1.35%. Molecule O=C(NCc1noc(C2CCCC2)n1)c1ccccc1 has an inhibition of 3.21%. In the case of COc1cccc(C(O)c2ncc(-c3ccc4ccccc4c3)[nH]2)c1 (stereo not drawn), the inhibition is reported as -5.14%. For O=C(COC(=O)c1ccc(F)cc1)NC1CCCc2ccccc21 (stereo not drawn), the inhibition was -2.88%. O=C(CSc1n[nH]c(-c2ccccc2Cl)n1)NCC1CCCO1 (stereo not drawn) was tested, and the inhibition was -1.9%. O=S(=O)(c1ccc(F)c(Cl)c1)N1CCC(N2CCOCC2)CC1 gave an inhibition of 1.61%. Work on Cc1cccc(C(=O)NCc2nnc3ccccn23)c1 yielded an inhibition of 5.59%. In the case of O=C(COC(=O)C1CCN(S(=O)(=O)c2c(Cl)cccc2Cl)CC1)Nc1ccc2c(c1)CCC2, the inhibition is reported as 6.62%. For Cc1ccc(NC(=O)CCOc2ccccc2)cc1S(=O)(=O)Nc1ccccc1Cl, the inhibition was 30.4% (active). In the case of CSc1ncnc2c1sc1nc(-c3ccccc3)c3c(c12)CC(C)(C)OC3, the inhibition is reported as 0.0174%. For COc1cccc(CNC(=O)c2ccc3c(=O)nc4c(-c5ccccc5)n[nH]n4c3c2)c1, the inhibition was 17.4%. CCN(CC)C(=O)CC[C@H]1CNC(=O)[C@@H]2[C@@H](CCN2CC2CC2)N1C was tested, and the inhibition was -0.533%. Cc1c(C2CCN(C(=O)NCc3ccccc3)CC2)noc1N was tested, and the inhibition was -2.52%. With Cc1cc(C)cc(NC(=O)c2cc(CN3CCOCC3)on2)c1 the inhibition was -1.83%. For CCOc1ccc2c(c1)c(=O)c(C(=O)c1ccccc1)cn2CC(=O)Nc1ccc(OC)cc1, the inhibition was 59.7% (active). Cn1c2c(c(=O)n(C)c1=O)[C@@H]1c3c(ccc4ccccc34)OC[C@@H]1CO2 was tested, and the inhibition was -4.17%. O=C(Nc1ccccc1Br)c1ncoc1-c1cccs1 showed an inhibition of 2.95%. Work on CN1CCC2(CN(c3ncccn3)CC23CCN(C(=O)Cc2ccccc2)CC3)C1=O (stereo not drawn) yielded an inhibition of -1.5%. In the case of Cc1cc(O)c(=O)cc2c1C[C@H]1CC(C)(C)/C=C/C[C@@]3(C)Oc4cc(=O)c(O)cc(C)c4C[C@@H]3C[C@H](O)[C@]1(C)O2, the inhibition is reported as 39.9% (active). Molecule CCOC(=O)N1CCN(Cc2nc3ccc([N+](=O)[O-])cc3c(=O)n2-c2cccc(OC)c2)CC1 has an inhibition of -1.3%. Molecule CC1=C(C(=O)OCCOc2ccccc2)C(c2ccccc2OC(C)C)NC(=O)N1 (stereo not drawn) has an inhibition of 5.16%. With COc1ccc(NS(=O)(=O)c2cc(NC(=O)CC(=O)c3ccc([N+](=O)[O-])cc3)ccc2C)cc1 the inhibition was 43.8% (active). CN1CC(=O)N(C2CCCNC2)Cc2c(NC3CCc4ccccc43)ncnc21 (stereo not drawn) gave an inhibition of -1.83%. With CCc1cc(C2CCCN2C(=O)NCc2ccc(F)cc2)on1 (stereo not drawn) the inhibition was 0.108%. Cc1cccc(-n2c3c(c(=O)[nH]c2=O)CN(Cc2ccco2)CN3)c1C was tested, and the inhibition was -1.97%. With CNC(=O)N1C[C@H]2C[C@H](C(=O)Nc3ccc4c(c3)OCO4)[C@@H](C1)O2 the inhibition was -1.52%. Molecule COc1ccc(CNC2C3=C(CCCC3)C(=O)N2CCc2ccc(Cl)cc2)cc1 (stereo not drawn) has an inhibition of -0.147%. O=C1CCCC2=C1C(c1ccc(C(=O)O)cc1)n1ncc(C(=O)Nc3ccc(F)cc3)c1N2 (stereo not drawn) gave an inhibition of -5.67%. Cc1nn(-c2cccc(Cl)c2)c2c1C(C(=O)c1ccc3c(c1)OCCO3)CC(=O)N2 (stereo not drawn) showed an inhibition of -1.54%. COC(=O)c1ccccc1NC(=O)c1cnc2ccccn2c1=O gave an inhibition of 0.362%. Work on COc1ccc(Nc2cc(C(=O)N3CCC4(CC3)OCCO4)c3ccccc3n2)cc1 yielded an inhibition of -0.645%. With CC(C)CN1C[C@@]23CN(C(=O)NCCc4ccc(F)cc4)C[C@@H](C[C@@H]2S1(=O)=O)O3 the inhibition was 3.62%. With COc1ccc(C(=O)N(c2ccccn2)c2ccccn2)cc1OC the inhibition was -0.245%. In the case of COc1ccc(-c2cc(C(=O)NCCCN3CCCC3=O)c3ccccc3n2)cc1OC, the inhibition is reported as -3.65%. Nc1ccc(C(=O)OCC(=O)NC2CCCc3ccccc32)cc1[N+](=O)[O-] (stereo not drawn) was tested, and the inhibition was 31.8% (active). Cc1ccc(N2CC(c3nnc(NC(=O)CCCc4ccccc4)s3)CC2=O)cc1 (stereo not drawn) showed an inhibition of 8.86%. Cc1ccc(S(=O)(=O)N2CCCC(c3nc(-c4ccc(=O)[nH]c4)no3)C2)cc1 (stereo not drawn) showed an inhibition of 0.0273%. Molecule Cc1ccc(S(=O)(=O)N2CCCC2C(=O)N2CCN(c3cccc(Cl)c3)CC2)cc1 (stereo not drawn) has an inhibition of 1.5%. O=C(Cn1cc(S(=O)(=O)N2CCOCC2)ccc1=O)Nc1ccc(F)c(F)c1 was tested, and the inhibition was 2.08%. Cc1nn(CCC(=O)Nc2ccc(C#N)cc2)c(C)c1S(=O)(=O)N1CCOCC1 gave an inhibition of 7.2%. C/C=C(\Cl)C1=CC(=O)[C@]23C[C@H]2[C@@]2(C)CO[C@@]1(O)[C@@]3(O)O2 gave an inhibition of -13.4%. With O=C(NCCc1ccccc1)c1ccc2c(=O)nc3c(-c4ccccc4F)n[nH]n3c2c1 the inhibition was 3.48%. With O=S1(=O)C=C(CSCCO)c2cc(Cl)ccc21 the inhibition was -1.29%. Cc1ccc(Nc2nc(NCC(=O)Nc3cc(C)ccc3C)nc(Nc3ccc(C)cc3)n2)cc1 was tested, and the inhibition was 37% (active). Cc1ccc(-n2cc(-c3noc(C(=O)Nc4ccc(F)cc4C)n3)nn2)cc1 was tested, and the inhibition was 76.1% (active). Molecule CC1(C(=O)NC2CCCCCC2)Cc2ccccc2C(=O)N1C1CCCCC1 (stereo not drawn) has an inhibition of 3.98%. COC(=O)COc1cccc2c(=O)n(CC(=O)N3CCc4ccccc43)ccc12 was tested, and the inhibition was 2.69%. CCOc1ccc(-c2noc(-c3nn(-c4cccc(OC)c4)ccc3=O)n2)cc1 showed an inhibition of 7.86%.
